An excerpt weighted towards active compounds, which were near 2.2% of everything screened.
A549 tox = Nrf2 qHTS screen for inhibitors: counterscreen for cytotoxicity; A549 ARE-Fluc cells, CellTiter-Fluor viability, 18-24 h; Potency, µM (doses to about 46 µM), for the others: top-dose activity change, negative = cytotoxicity, most hits filed as inhibitors; 390,000 tested, 0.16% active; AID 504648, 2011; further: potency means the concentration at half of the fitted maximal effect; on the % scale 0 is the no-effect control and ±100 the full control effect
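A549 ARE_Fluc cells in 5% FBS OPTI-MEM were exposed to compounds in concentration-response for 18-24 h at 37 deg C. Viability was read by CellTiter-Fluor fluorescence (Ex 405/Em 525) after 30 min, before the luciferase read.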
Nrf2 ARE act = qHTS of Nrf2 Activators; AREc32 ARE-luciferase reporter (MCF7-derived line), luminescence, 24 h; Potency, µM (series often up to 46.1 µM), for inactives: at the highest dose activation, hits mostly activators; 410,000 tested, 0.31% active; AID 624171, 2012; further: potency means the concentration at half of the fitted maximal effect; % of control where 0% means no effect; nearly all actives have a fitted effect of over 65% in size
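Cells of the AREc32 ARE-luciferase line are plated in OPTI-MEM containing 5% FBS and left overnight at 37 deg C. Compounds are pinned in, incubation continues 24 hr, and firefly luciferase signal is then measured.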
B2AR arrestin = qHTS assay of beta-arrestin-biased ligands of beta2-adrenergic receptor; Beta-2 adrenergic receptor (Homo sapiens), P07550; beta-arrestin recruitment to beta2AR, cell-based reporter; Potency, µM (series often up to 46.1 µM), for the others: at the highest dose activation, hits mostly activators; 330,000 tested, 0.02% active;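 further: potency means the concentration at half of the fitted maximal effect; 0% = DMSO controls and full agonism = EC100 isoproterenol or metaproterenol; nearly all actives have a fitted effect of over 65% in size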
Target sequence (P07550 whole entry, looked up): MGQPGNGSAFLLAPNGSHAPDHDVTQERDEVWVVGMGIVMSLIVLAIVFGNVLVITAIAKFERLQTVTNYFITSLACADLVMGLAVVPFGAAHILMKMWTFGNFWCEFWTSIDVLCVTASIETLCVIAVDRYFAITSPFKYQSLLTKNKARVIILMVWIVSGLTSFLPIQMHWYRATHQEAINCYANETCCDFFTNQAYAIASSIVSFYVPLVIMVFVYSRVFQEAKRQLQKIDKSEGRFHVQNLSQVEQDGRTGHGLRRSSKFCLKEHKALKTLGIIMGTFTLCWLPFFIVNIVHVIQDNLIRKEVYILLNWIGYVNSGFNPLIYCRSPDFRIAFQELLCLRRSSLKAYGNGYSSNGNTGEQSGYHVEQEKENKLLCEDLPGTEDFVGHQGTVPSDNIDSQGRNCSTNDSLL
miR-21 reporter = qHTS Assay for Modulators of miRNAs and/orActivators of miR-21. HeLa miR-21 FLuc reporter, luciferase, 48 h. Potency, µM (top dose mostly 38.3 µM), without a hit: top-dose activity change, positive = activation, most hits filed as activators. 340,000 tested, under 10 active. AID 2288, 2010;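 further: % of control where 0% means no effect; miR-21 action dims this reporter so a rising signal means less miR-21 action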
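HeLa cells endogenously expressing miR-21, stably carrying CMV-driven firefly luciferase with a downstream miR-21 binding site, 2000 cells/well. Titrations up to approximately 40 uM, 48 hours; luciferase luminescence read.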
Nrf2 inh = Nrf2 qHTS screen for inhibitors | A549 ARE-Fluc reporter, luciferase luminescence, 18-24 h | Potency, µM (top dose mostly 46 µM), inactives show at the top dose activity change, negative = inhibition, usual class: inhibitors | 360,000 tested, 2.1% active; further: potency means the concentration at half of the fitted maximal effect; on the % scale 0 is the no-effect control and ±100 the full control effect; nearly all actives have a fitted effect of over 60% in size
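Concentration-response testing used A549 ARE_Fluc cells at 5000 cells/well. Following an 18-24 h compound incubation, viability was read by fluorescence (Ex 405/Em 525) and luciferase output by luminescence.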
Starred values were filed as active, the others as inactive; ? = inconclusive; / = no result given; [ ] = remark or other dose. The call rests on the fitted dose curve; in most records, active means well fitted curve in the direction sought with a large enough effect; inconclusive means small, poorly fitted or top-dose-only effect, or another doubt; inactive means no such curve, though single readings can be large; an effect the other way counts as inactive or inconclusive.

SMILES	A549 tox	Nrf2 ARE act	B2AR arrestin	miR-21 reporter	Nrf2 inh
Cc1ccc(S(=O)(=O)N(CC(=O)NCCSc2ccc(Cl)cc2)c2ccccc2C)cc1	-7%	0%	/	?	?
Cc1nn(C(C)(C)C)c(C)c1/C=N/OC(=O)Nc1ccc(Cl)c(Cl)c1	7%	-2%	0%	27%	1.8µM*
O=C(NC1CCCCC1)c1ccc(CSc2nc3ccncc3n2Cc2ccc(F)cc2)cc1	-6%	0%	/	10%	?
O=C(Cc1coc2cc3c(cc12)CCC3)OCC(=O)N1CCCC1=O	3%	-2%	0%	?	?
COc1ccc(/C=C2\SC(=O)N(CCn3cnnn3)C2=O)cc1	1%	4%	0%	-38%	8%
Cc1ccc(NC(=O)c2snnc2C)cc1Cl	-10%	5%	-1%	-39%	?
Cc1ccc(C)c(CN2C(=O)c3ccccc3S(=O)(=O)c3ccc(C(=O)N4CCCCCC4)cc32)c1	-28%	5%	/	23%	21µM*
COC(=O)C1=C(c2ccc(-c3ccccc3)c(F)c2)C[C@@H]2CC[C@H]1N2C(=O)NCCOc1ccccc1	?	-1%	10%	/	18µM*
CC(=O)[C@H]1CC[C@H]2[C@@H]3CC[C@H]4C[C@H](O)CC[C@]4(C)[C@H]3C(=O)C[C@]12C	1%	0%	-2%	-9%	-25%
Cc1ccc(C)c(N2CCN(C(=O)C3CCCN(S(=O)(=O)c4cccc5nsnc45)C3)CC2)c1 (centres undefined)	-7%	0%	/	-3%	16µM*
CCOc1cc(/C=N/NC(=O)c2cccs2)ccc1OC(=O)N1CCOCC1	-5%	9%	-1%	-17%	?
COc1cccc(C(=O)Nc2ccc3nc(SCC(=O)N(C)c4ccccc4)sc3c2)c1	-18%	0%	/	?	?
Cc1cc(NC(=O)CCl)no1	?	?	0%	28%	16µM*
Cc1sc2ncnc(SCC(=O)Nc3ccc(S(=O)(=O)N4CCOCC4)cc3)c2c1C	1%	3%	0%	/	?
COC(=O)C1=C(c2ccc(OCc3ccccc3)cc2)C[C@@H]2CC[C@H]1N2C(=O)NCc1cccc(OC)c1	-12%	-1%	?	/	23µM*
CC(C)c1ccc(Cc2cn3cc(-c4cc5ccccc5oc4=O)nc3s2)cc1	-8%	0%	/	0%	?
COc1cccc(CN2CCC(n3nccc3NC(=O)CCOc3ccccc3)CC2)c1O	-14%	0%	/	/	?
C[n+]1c2ccccc2nc2ccc(NCCO)cc21	16µM*	0%	-1%	25%	?
CCc1ccc(CNC(=O)C2CCN(C(=O)c3ccc(-n4c(C)cc5ccccc54)s3)CC2)cc1	-29%	0%	/	23%	18µM*
CC[C@@H](C(=O)[C@@H](C)[C@@H](O)[C@H](C)[C@@H]1O[C@@H]([C@@H](CC)C(=O)O)CC[C@@H]1C)[C@H]1O[C@]2(C=C[C@@H](O)[C@]3(CC[C@@](C)([C@H]4CC[C@](O)(CC)[C@H](C)O4)O3)O2)[C@H](C)C[C@@H]1C	4.6µM*	1%	/	/	1.5µM*
C/C(=C\[C@@H](NP(=O)(c1ccccc1)c1ccccc1)c1ccccc1)CO[Si](c1ccccc1)(c1ccccc1)C(C)(C)C	?	2%	/	/	?
CCOc1ccc2nc(N3CCC(C(=O)Nc4ccc(Br)cc4F)CC3)sc2c1	2%	-1%	/	-44%	?
CC(C)(C)c1ccc(CSc2cnn(C(C)(C)C)c(=O)c2Cl)cc1	-10%	0%	0%	9%	0.15µM*
CCOC(=O)C1(CCc2ccccc2)CCN(Cc2csc(C(C)=O)c2)CC1	?	16%	0%	0%	15µM*
CNCCc1ccccc1	/	/	0%	2%	/
SMILES	A549 tox	Nrf2 ARE act	B2AR arrestin	miR-21 reporter	Nrf2 inh
COc1ccc(N2CCN(CCCNC(=O)c3cnn(-c4ccc(F)cc4)c3-n3cccc3)CC2)cc1	1%	4%	/	?	?
CCN(CC)CCOC(=O)c1ccc(NC(=O)CCn2c(=O)oc3ccccc32)cc1	?	0%	/	-3%	2%
COC(=O)c1ccc(NC(=O)CSc2nc3ccc(N4C(=O)C5C6C=CC(C6)C5C4=O)cc3s2)cc1 (centres undefined)	?	0%	0%	?	18µM*
CNC(=O)Oc1ccc(-c2cn3cc(C)ccc3n2)cc1	?	-3%	0%	?	1.2µM*
OCCNc1c2c(nc3ccccc13)CCCC2	-8%	0%	-1%	-8%	15%
CN1CCN(c2ccc([N+](=O)[O-])c3no[n+]([O-])c23)CC1	23µM*	-3%	0%	?	?
Cc1ccccc1-n1c(/C=C/c2c(C)[nH]c3ccccc23)nc2ccccc2c1=O	?	-2%	/	?	21µM*
CC=CC(C)=CC(C)C(=O)CC(O)CC1CC(=O)NC(=O)C1 (centres undefined)	/	-2%	/	/	/
COC(=O)C1CN(C#N)N(c2ccc(Cl)cc2)C12c1ccccc1-c1ccccc12 (centres undefined)	?	-3%	-1%	?	18µM*
CC(=O)OC1CCC2(C)C(CCC3C4CC(N5CC5)C(C(C)=O)C4(C)CC(=O)C32)C1 (centres undefined)	15µM*	16%	/	/	8%
Cc1ccc(NC(=O)c2cc(S(=O)(=O)N3CCOCC3)c(Cl)cc2Cl)cc1	1%	4%	/	?	?
COC(=O)C(O)(c1ccc(NC(=S)NC(=O)c2ccccc2)cc1)C(F)(F)F (centres undefined)	-9%[1.84 µM]	6%	-1%	-21%	16µM*
CNc1ccc2nc3ccccc3[n+](C)c2c1	7.3µM*	0%	-1%	30%	6.5µM*
O=C(CCCc1nc(-c2ccc(Cl)cc2)no1)NCC1CCCO1 (centres undefined)	-5%	0%	0%	22%	13µM*
CC(C)Cn1c(O)c(N=NC(=O)c2cccc(S(=O)(=O)N3CCCCC3)c2)c2ccccc21	?	2%	0%	-1%	21µM*
Cc1ccc(C)c(N2CCN(c3ncnc4onc(C)c34)CC2)c1	-17%	-1%	/	?	13µM*
Cc1sc2c(c1C)C(c1ccc(C(C)(C)C)cc1)=NCC(=O)N2CC(=O)Nc1nccs1	-24%	0%	0%	4%	12µM*
CC(C)c1oc(=O)cc2c1[C@@H](O)[C@H]1OC(=O)[C@@]3(C)C[C@@H](O)[C@@H](O)[C@@]2(C)C13 (some centres undefined)	?	-2%	-2%	28%	18µM*
